Molecules are shown by their SMILES. Results filed as inconclusive are left out. Calls of active or inactive are those of the source. The calls were made as follows: active = hit-call score of the fitted dose curve at least 0.9, where 1 is the maximum; inconclusive = response in the unintended direction; inactive = score below 0.9.

For 14 compounds, AC50 and outcome results are on record in PubChem BioAssay (EPA / NIEHS).

This test can be described thus: ACEA_ER_AUC_viability: ACEA Biosciences xCELLigence Real-Time Cell Analysis on Estrogen Receptor Agonism for Viability (AID 2283782).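 Also: continuous compound exposure with impedance area under curve over 80 h; hit means loss of impedance signal meaning reduced cell growth or viability.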 The method, boiled down: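 T-47D; phenol red-free RPMI1640 + 10% CS-FBS; 8 conc., 1:4 serial, max 100 uM final, ≤0.5% DMSO; n = 2; continuous exposure; impedance monitored to 80 h post-dose; AUC vs DMSO.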
As a reminder, the AC50 is the concentration at which the activity in the assay is half-maximal. As to `Oc1ccc(Nc2ccccc2)cc1`, the AC50 is 25.4 µM (active). In the case of `CCCCOCCOCCOC(=O)CCCCC(=O)OCCOCCOCCCC`, the result was inactive. As for `CC/C=C\CCOC(C)=O`, the compound was called inactive.

`Cc1ccc(S(=O)(=O)OCC(F)(F)C(F)(F)C(F)(F)C(F)(F)C(F)(F)C(F)F)cc1`: the AC50 was 0.00308 µM (active).

In the case of `CCCCCC=O`, the result was inactive. For the compound `CCc1c(Br)c(Br)c(Br)c(Br)c1Br`, the call was inactive. On to `CCN(CC)c1ccc2c(C)cc(=O)oc2c1`, for which the AC50 is 17.1 µM (active).

For `O=C(O)C(F)(F)C(F)(F)C(F)(F)C(F)(F)C(F)(F)C(F)(F)C(F)(F)C(F)(F)Cl`, the concentration at half-maximal activity (AC50) is 119 µM (active).

Take `FC1CC(F)(F)C(F)(F)C1(F)F` (centres undefined): the compound was classed as inactive. For the compound `FC(F)(I)C(F)(F)C(F)(F)C(F)(F)I`, the AC50 was 129 µM (active).

On to `O=C(O)C(F)(F)C(F)(F)C(F)(F)C(F)(F)C(F)(F)C(F)(F)C(F)(F)C(F)(F)C(F)(F)C(F)(F)C(F)(F)C(F)(F)C(F)(F)F`, for which the AC50 is 2.91 µM (active). In the case of `C1COCCN1`, the outcome was inactive. As to `CCc1ccc(C(c2ccc(CC)cc2)C(Cl)Cl)cc1`, the result was inactive. On to `CS(C)(=O)=O`, for which the compound was called inactive.
